Common to all, as to assay: NCI-60 one-dose screen, 48 h (100 = growth as untreated, 0 = no growth, -100 = all killed)
Common to all, as to details: 10 µM unless noted

Assay [1] has as its system NCI-H23 lung.
For assay [2], the system named is NCI-H226 lung.
In assay [3] the test system is NCI-H322M lung.
Assay [4] has as its system HOP-62 NSCLC.
Assay [5] has as its system NCI-H460 lung.
Assay [6] relates to HOP-92 NSCLC.
For assay [7], the system named is NCI-H522 lung.
Assay [8] deals with A549/ATCC NSCLC.
The subject of assay [9] is 786-0 renal.
Assay [10] deals with COLO 205 colon.
In assay [11] the test system is DU-145 prostate.
Assay [12] relates to K-562 leukemia.
Assay [13] has as its system MALME-3M melanoma.
For assay [14], the system named is MDA-MB-231 breast.
In assay [15] the test system is RXF 393 renal.
For assay [16], the system named is SF-268 CNS.
For assay [17], the system named is SF-295 CNS.
Assay [18] deals with SF-539 CNS.
The test system of assay [19] is UACC-257 melanoma.
In assay [20] the test system is M14 melanoma.

For seven compounds, growth results are on record in PubChem BioAssay (NCI).

Where “and” joins values, the source holds several entries; their conditions need not be identical. Identical values can stand only once. Compounds without any hit were thinned out: in the full panel of roughly 83,000, 20% have a hit.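 Growth was measured after 48 h exposure to one concentration of compound in 96-well plates. Values under 10 count as active.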 Values without a mark were called inactive. Calls of active or inactive are those of the source.

In the case of `COc1cc(/C=C2\C(=O)N(CCCCn3c4ccccc4c(=O)c4ccccc43)c3ccccc32)cc(OC)c1O`, the growth in [1] is 71.6%; in assay [2] it was 91.5%; in assay [3], 86%; in assay [4] it was 102%; in [5], 60%; in assay [6] it was 65.7%. Further, the growth in assay [7] was 27.4%; in assay [8], 95.4%; in [9], 88.3%; in assay [10], 107%; in [11] it was 60.4%; in assay [12] it was 15.6%. In addition, the growth in assay [13] was 66.3%; in [14], 70%; in assay [15], 70.5%; in assay [16], 60.1%; in assay [17] it was 84%; in assay [18], 64.3%. For the same compound, the growth in [19] is 81.7%; in assay [20] it was 52.3%.
Consider `Oc1ccccc1C=Nc1ccc(N2CCN(c3ccccc3)CC2)cc1`, for which the growth in assay [1] is 93.4%; in [2], 110%; in assay [3] it was 98.2%; in [4], 74.7%; in [5], 111%; in [6], 99.5%. In addition, the growth in assay [7] was 95.7%; in assay [8], 92.1%; in assay [9] it was 94.1%; in assay [10], 93.7%; in [11], 104%; in assay [12] it was 80.7%. Further, the growth in [13] was 114%; in [14], 100%; in assay [15], 97.7%; in assay [16], 99.2%; in assay [17], 103%; in assay [18], 77.2%. The growth was 97% in [19] and 96.3% in assay [20].
Regarding `Cc1ccc(/C=C(\C#N)c2cc3ccccc3[nH]2)cc1`, the growth was 66% in assay [1]; 95.3% in [2]; 87.7% in assay [3]; 49.5% in [4]; 30.6% in assay [5]; 51.1% in assay [6]. Moreover, the growth in assay [7] was 13.7%; in assay [8] it was 49%; in assay [9], 72.7%; in assay [10] it was 32.4%; in assay [11], 73.1%; in [12], 13.8%. Also, the growth in assay [13] was 67.7%; in [14], 35.9%; in [15], 82.8%; in assay [16], 68.1%; in assay [17], 68.2%; in [18], 57.7%. In addition, the growth is 72.4% in assay [19] and 31.5% in assay [20].
On to `Nc1ccc(/C=N/Nc2ccnc3c(N)cccc23)c2cccnc12`, for which the growth in [1] is 3.42% (active); in [2] it was 89.3%; in [3], -4.16% (active); in assay [4] it was -64.3% (active); in assay [5], -63.8% (active); in [6] it was -17.9% (active). Further, the growth is -52.2% (active) in [7]; -43.8% (active) in [8]; -87% (active) in assay [9]; -22.8% (active) in [10]; -49.1% (active) in [11]; -55.7% (active) in [12]. Further, the growth in [13] is 104%; in assay [14] it was -66.6% (active); in [15], -72.5% (active); in assay [16], -61.8% (active); in assay [17], -75.6% (active); in [18], -94.9% (active). Further, the figures for the growth in assay [19] and in assay [20] were 88.1% and -78.6% (active), respectively.
Regarding `NS(=O)(=O)c1ccc(C(=O)N=Nc2c(O)[nH]c3c(F)cccc23)cc1`, the growth was 94.9% in [1]; 96.8% in assay [2]; 98.2% in [3]; 97.1% in assay [4]; 111% in assay [5]; 98.2% in [6]. Moreover, the growth in [7] is 91.2%; in assay [8] it was 99.9%; in [9], 103%; in assay [10], 106%; in assay [11], 113%; in assay [12] it was 107%. The growth was 95.9% in assay [13]; 106% in assay [14]; 97.3% in [15]; 107% in assay [16]; 103% in [17]; 94.8% in assay [18]. Besides, the growth in assay [19] was 103%; in [20] it was 101%.
In the case of `O=C1C=CC(=O)N1c1ccc2ccccc2c1`, the growth in assay [1] is 93.4% and 103%; in assay [2] it was 97.6% and 111%; in assay [3] it was 118% and 103%; in assay [4], 101%; in assay [5], 110% and 111%; in assay [6], 81.8% and 84.1%. Moreover, the growth in assay [7] is -58.9% (active) and -24.2% (active); in [8], 99%; in assay [9] it was 103% and 104%; in assay [10], -58.5% (active) and -42.5% (active); in [11], 94.4% and 99.5%; in assay [12], 47% and 35.5%. Besides, the growth in assay [13] was 69.4% and 30.9%; in assay [14], 111% and 96.5%; in assay [15], 83.3% and 102%; in assay [16] it was 100% and 105%; in assay [17] it was 112% and 99%; in assay [18], 108% and 93.6%. Moreover, the growth in assay [19] is 92.5% and 91.1%; in assay [20], 91.1% and 103%.
Turning to `c1ccc(-c2cc(-c3cc(-c4ccccc4)on3)no2)cc1`, the growth in [1] was 74.9%; in assay [2], 98.8%; in assay [3] it was 89.9%; in assay [4], 107%; in assay [5], 45%; in [6], 86.1%. The growth in assay [7] was 62.2%; in [8], 78.9%; in [9] it was 106%; in assay [10] it was 94.2%; in assay [11], 9.62% (active); in [12] it was 77.7%. Besides, the growth is 114% in assay [13]; 105% in assay [14]; 74.8% in assay [15]; 90.1% in [16]; 82.2% in assay [17]; 91.3% in [18]. Moreover, the growth in assay [19] is 79.6%; in assay [20] it was 109%.
